Experimental data from the supplement of paper PMC8975748.
Where a name gives a salt, the structure may show the parent alone.

system: Saccharomyces cerevisiae BY4741 SeMeCo community; experiment: z-score of subpopulation abundance vs DMSO median, subpopulation auxotrophic for HU; higher = larger share of this subpopulation than in DMSO controls; settings: 10 µM; 24 h; SM minimal medium; subpopulation (auxotrophy): HU
Experimental: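 Fluorescent four-plasmid SeMeCo (self-establishing metabolically cooperating S. cerevisiae BY4741 community; plasmids pH-mRuby2, pL-mWasabi, pU-eCFP, pM-TagRFP657) was grown 24 h in minimal SM medium with each Selleck FDA-approved drug at 10 µM in 384-well plates. Cells were fixed and imaged by high-content confocal microscopy. For each auxotrophic subpopulation (and the prototroph), a z-score gives the deviation from the DMSO vehicle-control population median.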

Row | Structure (SMILES) | z-score of subpopulation abundance
1 | CN1CCN(c2cc3c(cc2F)c(=O)c(C(=O)O)cn3-c2ccc(F)cc2)CC1 [Difloxacin hydrochloride] | -0.87
2 | CC1=C(C(=O)O)N2C(=O)[C@@H](NC(=O)[C@H](N)c3ccc(O)cc3)[C@H]2SC1 [Cefadroxil hydrate] | -0.04
3 | C#C[C@]1(O)CC[C@H]2[C@@H]3CCC4=CCCC[C@@H]4[C@H]3C(=C)C[C@@]21CC [Desogestrel] | -0.11
4 | CCCNC(C)C(=O)Nc1ccccc1C (stereo not given) [Prilocaine hydrochloride] | 0.08
5 | CC1CCc2c(N3CCC(O)CC3)c(F)cc3c(=O)c(C(=O)O)cn1c23 (stereo not given) [Nadifloxacin] | 0.43
6 | CS(=O)(=O)Nc1ccc([N+](=O)[O-])cc1Oc1ccccc1 [Nimesulide] | -0.2
7 | NCC[C@H](O)C(=O)N[C@@H]1C[C@H](N)[C@@H](O[C@H]2O[C@H](CN)[C@@H](O)[C@H](O)[C@H]2O)[C@H](O)[C@H]1O[C@H]1O[C@H](CO)[C@@H](O)[C@H](N)[C@H]1O [Amikacin hydrate] | -0.52
8 | CCn1cc(C(=O)O)c(=O)c2ccc(C)nc21 [Nalidixic acid] | -0.52
9 | CCN(Cc1ccncc1)C(=O)C(CO)c1ccccc1 (stereo not given) [Tropicamide] | 0.5
10 | O=C(Nc1ccc(Oc2ccc(Cl)cc2)c(Cl)c1)c1cc(I)cc(I)c1O [Rafoxanide] | -0.5
11 | CO/N=C(\C(=O)N[C@@H]1C(=O)N2C(C(=O)OC(C)OC(C)=O)=C(COC(N)=O)CS[C@H]12)c1ccco1 (stereo not given in full) [Cefuroxime axetil] | 0.15
12 | Cc1ccsc1/C=C/C1=NCCCN1C [Morantel tartrate] | 0.3
13 | CC1(C)S[C@@H]2[C@H](NC(=O)[C@H](N)c3ccccc3)C(=O)N2[C@H]1C(=O)OCOC(=O)[C@@H]1N2C(=O)C[C@H]2S(=O)(=O)C1(C)C [Sultamicillin] | 2.39
14 | CCCCCC(=O)O[C@]1(C(C)=O)CC[C@H]2[C@@H]3CCC4=CC(=O)CC[C@]4(C)[C@H]3CC[C@@]21C [Hydroxyprogesterone caproate] | 1.19
15 | CC1(C)CC[C@]2(C(=O)O)CC[C@]3(C)C(=CC[C@@H]4[C@@]5(C)CC[C@H](O)C(C)(C)[C@@H]5CC[C@]43C)[C@@H]2C1 [Oleanolic Acid] | 0.23
16 | C=C1c2cccc(O)c2C(O)=C2C(=O)[C@]3(O)C(O)=C(C(N)=O)C(=O)[C@@H](N(C)C)[C@@H]3[C@@H](O)[C@H]12 [Methacycline HCl] | -0.49
17 | COc1ccc2[nH]c([S+]([O-])Cc3ncc(C)c(OC)c3C)nc2c1 (stereo not given) [Omeprazole] | 0.46
18 | Cc1c(OCC(F)(F)F)ccnc1C[S+]([O-])c1nc2ccccc2[nH]1 (stereo not given) [Lansoprazole] | 0.54
19 | CCOC(=O)c1ccc(N)cc1 [Benzocaine hydrochloride] | 0.87
20 | CCN(CC)CC#CCOC(=O)C(O)(c1ccccc1)C1CCCCC1 (stereo not given) [Oxybutynin chloride] | -0.4

Row | Structure (SMILES) | z-score of subpopulation abundance
21 | Nc1ccc(S(=O)(=O)Nc2ccnn2-c2ccccc2)cc1 [Sulfaphenazole] | -0.47
22 | CCCCCCCN(CC)CCCC(O)c1ccc(NS(C)(=O)=O)cc1 (stereo not given) [Ibutilide Fumarate] | 0.97
23 | Cc1ccc(C(=O)C(C)CN2CCCCC2)cc1 (stereo not given) [Tolperisone HCl] | -0.2
24 | CCc1cc(C(N)=S)ccn1 [Ethionamide] | 0.19
25 | CCCC(=O)OCOC(=O)C1=C(C)NC(C)=C(C(=O)OC)C1c1cccc(Cl)c1Cl (stereo not given) [Clevidipine Butyrate] | -5.62
26 | CC(C)(C)C(=O)C(Oc1ccc(Cl)cc1)n1ccnc1 (stereo not given) [Climbazole] | 4.67
27 | O=C1CCc2ccc(OCCCCN3CCN(c4cccc(Cl)c4Cl)CC3)cc2N1 [Aripiprazole] | 1.26
28 | CC[C@H]1OC(=O)[C@H](C)[C@@H](O[C@H]2C[C@@](C)(OC)[C@@H](O)[C@H](C)O2)[C@H](C)[C@@H](O[C@@H]2O[C@H](C)C[C@H](N(C)C)[C@H]2O)[C@](C)(O)C[C@@H](C)C(=O)[C@H](C)[C@@H](O)[C@]1(C)O [Erythromycin thiocyanate] | -0.7
29 | Cc1ccc(S(=O)(=O)NC(=O)NN2CC3CCCC3C2)cc1 (stereo not given) [Gliclazide] | -0.25
30 | CC1(C)[C@H](C(=O)O)N2C(=O)C[C@H]2S1(=O)=O [Sulbactam sodium] | 1.1
31 | Clc1ccc(C(Cn2ccnc2)OCc2ccc(Sc3ccccc3)cc2)c(Cl)c1 (stereo not given) [Fenticonazole Nitrate] | 28.7
32 | NC[C@@H]1O[C@H](O[C@H]2[C@@H](O)[C@H](O[C@@H]3[C@@H](O)[C@H](N)C[C@H](N)[C@H]3O[C@H]3O[C@H](CO)[C@@H](O)[C@H](O)[C@H]3N)O[C@@H]2CO)[C@H](N)[C@@H](O)[C@@H]1O [Paromomycin Sulfate] | -0.92
33 | CC1=C(C(=O)OCCN(Cc2ccccc2)c2ccccc2)C(c2cccc([N+](=O)[O-])c2)C(P2(=O)OCC(C)(C)CO2)=C(C)N1 (stereo not given) [Efonidipine] | 1.86
34 | CC1(C)S[C@@H]2[C@H](NC(=O)[C@H](N)c3ccccc3)C(=O)N2[C@H]1C(=O)O [Ampicillin Trihydrate] | -0.36
35 | CN(C)[C@@H](CCOc1cccc2ccccc12)c1ccccc1 [Dapoxetine HCl] | -0.49
36 | Nc1nc(N)c2nc(-c3ccccc3)c(N)nc2n1 [Triamterene] | -7.52
37 | CCN1CCCC1CNC(=O)c1cc(S(=O)(=O)CC)c(N)cc1OC (stereo not given) [Amisulpride] | 0.3
38 | CCCCCOc1ccccc1/C(=C\SC)n1ccnc1 [Neticonazole Hydrochloride] | 6.23
39 | COc1cccc2c1C(=O)c1c(O)c3c(c(O)c1C2=O)C[C@@](O)(C(C)=O)C[C@@H]3O[C@H]1C[C@H](N)[C@H](O)[C@H](C)O1 [Daunorubicin HCl] | 4.21
40 | CCC(C)(C)C(=O)O[C@H]1C[C@@H](C)C=C2C=C[C@H](C)[C@H](CC[C@@H]3C[C@@H](O)CC(=O)O3)[C@H]21 [Simvastatin] | 1.53
